{"source": "paper PMC7819943", "about": "“Rice protein-binding microarrays: a tool to detect cis-acting elements near promoter regions in rice”", "note": "In all, about 68,000 sequences were measured (“fluorescence intensity (a.u.)”: median about 9,100, highest 2% from about 16,000 on). The sample as a whole holds a higher share of the highest values than the screen did."}
{"molecular_target": "OsWRKY34 (Oryza sativa, UniProt Q0JBA9 1-250)", "sequence (Q0JBA9 entry or part of it)": "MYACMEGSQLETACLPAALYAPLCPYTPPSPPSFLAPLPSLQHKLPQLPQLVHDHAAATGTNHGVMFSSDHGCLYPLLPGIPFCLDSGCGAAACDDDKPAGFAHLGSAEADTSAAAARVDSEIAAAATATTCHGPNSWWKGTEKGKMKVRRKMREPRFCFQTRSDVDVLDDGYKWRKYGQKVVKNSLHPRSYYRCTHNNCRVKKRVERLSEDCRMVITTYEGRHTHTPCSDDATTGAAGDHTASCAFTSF", "assay": "protein-binding microarray (RPBM); PBS, 2% BSA, 51.3 ng/ul salmon testes DNA, 50 uM zinc acetate, 200 nM TF, 25 C, 1 h; high values mean tight binding", "conditions": "protein: recombinant; tags: N-terminal polyhistidine and DsRed monomer fusion (pET32a); label: CyDye5-dUTP incorporated in the synthesized complementary strand; 3' TTTTT single-stranded linker to array surface; dsDNA, one strand shown", "how_it_was_run": "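Binding signal is reported as fluorescence intensity per feature (arbitrary units) from an Axon 4000B scanner. Incubation used 200 nM of each Ni–NTA-purified, N-terminally polyhistidine- and DsRed-fused transcription factor from E. coli BL21-CodonPlus on a double-stranded custom Agilent array for 1 h at 25 °C, with 50 µM zinc acetate in the buffer, followed by washing.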"}
{"sequence": "GTTTGTAACGTATTTTAGCTCGCTTTATAACGGGGCAGTTCGGAGTCACCTAGTGCAG", "binding signal": "8160 fluorescence intensity (a.u.)"}
{"sequence": "TATACTCCCTCCATTTCAAAATGTTTGACACCGTTGACTTCGGAGTCACCTAGTGCAG", "binding signal": "9590 fluorescence intensity (a.u.)"}
{"sequence": "GGCTTTTTTGTTGGGCTTCTTTTGATCAAAAACGTTGTTTCGGAGTCACCTAGTGCAG", "binding signal": "12000 fluorescence intensity (a.u.)"}
{"sequence": "ATGATACTAGCGGAGCTCACTACTTACTATTAGTCAATGTCGGAGTCACCTAGTGCAG", "binding signal": "8330 fluorescence intensity (a.u.)"}
{"sequence": "ACCCACCATGCCACCCCACTCCTTCTTTAAACTTGTAAACCGGAGTCACCTAGTGCAG", "binding signal": "9480 fluorescence intensity (a.u.)"}
{"sequence": "ATCTACTACTATTCTACTCTACTCGCAAGTCTCACAAACACGGAGTCACCTAGTGCAG", "binding signal": "8740 fluorescence intensity (a.u.)"}
{"sequence": "CGACGGGAGAGGAGGAGCCGGTGGGCGGGGTGGGGCCCACCGGAGTCACCTAGTGCAG", "binding signal": "11000 fluorescence intensity (a.u.)"}
{"sequence": "CGGTTGACTTTTTTTTTCTAATAAGCCAAAACGGCTTATTCGGAGTCACCTAGTGCAG", "binding signal": "18800 fluorescence intensity (a.u.)"}
{"sequence": "CCCACACCACCTCGCCCAATTAAACCCTCACCCATTCTTTCGGAGTCACCTAGTGCAG", "binding signal": "9140 fluorescence intensity (a.u.)"}
{"sequence": "GGACCTACTTTCGCGATTTTCCCCGGTTGGCCACTACTTTCGGAGTCACCTAGTGCAG", "binding signal": "18800 fluorescence intensity (a.u.)"}
{"sequence": "GAATTGATCTCATGCATGCCAACCCTTCTAGCAATCTATCCGGAGTCACCTAGTGCAG", "binding signal": "9310 fluorescence intensity (a.u.)"}
{"sequence": "TGTAGTTGTGAGTGTATTCGTTTGTACTGTTTTTTTTATACGGAGTCACCTAGTGCAG", "binding signal": "11900 fluorescence intensity (a.u.)"}
{"sequence": "CTGTCTTCACCGTGCCGCTCCTTTCCTTCCATTTCATCTCCGGAGTCACCTAGTGCAG", "binding signal": "8440 fluorescence intensity (a.u.)"}
{"sequence": "TTAGGATACATGGGAATTTTAGTGGGGATAGGATGGGGAACGGAGTCACCTAGTGCAG", "binding signal": "8520 fluorescence intensity (a.u.)"}
{"sequence": "GCCGATAGAGGCATGGGGTTTGTTCAGATTGATGTCATTTCGGAGTCACCTAGTGCAG", "binding signal": "9370 fluorescence intensity (a.u.)"}
{"sequence": "CCGGTCGTTTCCCGTATTGTTGGCATATATGTACACGGAGCGGAGTCACCTAGTGCAG", "binding signal": "8030 fluorescence intensity (a.u.)"}
{"sequence": "TTTAAAAGTCAACGGCGTCAGAGGGAGTATATATTTTAGCCGGAGTCACCTAGTGCAG", "binding signal": "9840 fluorescence intensity (a.u.)"}
{"sequence": "ATAAACATAAACTTCCAACATTTCCGTCACATCATTCTAACGGAGTCACCTAGTGCAG", "binding signal": "8970 fluorescence intensity (a.u.)"}
{"sequence": "CACTCCGCTGCCGCCCGCCGGAAGGGGAGGGGAGGAGGGGCGGAGTCACCTAGTGCAG", "binding signal": "11700 fluorescence intensity (a.u.)"}
{"sequence": "CTGGCTCGCTCTCTCTCTCTCTCTCGTGGTGTGGTGTGGACGGAGTCACCTAGTGCAG", "binding signal": "9310 fluorescence intensity (a.u.)"}
{"sequence": "CCCACGCGCCCACTTTGACCGACCCATCGATCGATCACGACGGAGTCACCTAGTGCAG", "binding signal": "14300 fluorescence intensity (a.u.)"}
{"sequence": "TTGGCGCGCGGTTGGTGGGGCGGTGGTGGTGGTGGTGCCTCGGAGTCACCTAGTGCAG", "binding signal": "17400 fluorescence intensity (a.u.)"}
{"sequence": "GGTTTGCCGTCGTCGGCGTCGGCCGCTGCCTCGCGCGCGCCGGAGTCACCTAGTGCAG", "binding signal": "9230 fluorescence intensity (a.u.)"}
{"sequence": "CTCGTATAGTTAGCTTGGAGGACTGAGCTTTGTGGGTGGGCGGAGTCACCTAGTGCAG", "binding signal": "8880 fluorescence intensity (a.u.)"}
{"sequence": "ATCTTTGACGTCGTTGACTTTTAAAAAAATGTTTGACCGTCGGAGTCACCTAGTGCAG", "binding signal": "22300 fluorescence intensity (a.u.)"}
{"sequence": "ACCGTTGACTTTTTAGCACATGTTTGACCGCTCGTCTTATCGGAGTCACCTAGTGCAG", "binding signal": "54800 fluorescence intensity (a.u.)"}
{"sequence": "GTTGGTGTCCATCCGTTTCCGAGCCATTTTCATCCCTAATCGGAGTCACCTAGTGCAG", "binding signal": "11600 fluorescence intensity (a.u.)"}
{"sequence": "ATGACGTCCAAAGCTTCACCTTTTTTTTTATATATAAACCCGGAGTCACCTAGTGCAG", "binding signal": "8260 fluorescence intensity (a.u.)"}
{"sequence": "ATCTTTTCCGCTGTTGCTGCTCCTCCTTTCTCGCTCTCGCCGGAGTCACCTAGTGCAG", "binding signal": "9750 fluorescence intensity (a.u.)"}
{"sequence": "TATTTTTGACTTTGGTCAAAGTCAAACTGTTTTAAGTTTGCGGAGTCACCTAGTGCAG", "binding signal": "17900 fluorescence intensity (a.u.)"}
{"sequence": "TTGTTTGACTCTTTTTTAATTAAATTTCTATAAGTTTAATCGGAGTCACCTAGTGCAG", "binding signal": "8280 fluorescence intensity (a.u.)"}
{"sequence": "CGTTGTCGCCACCACCACCGCCGCCGTCGCCACAACTCCGCGGAGTCACCTAGTGCAG", "binding signal": "20500 fluorescence intensity (a.u.)"}
{"sequence": "ATGCTTGCCTTCTTCTTATTCTCCTTCCCTATGGTCTTCTCGGAGTCACCTAGTGCAG", "binding signal": "8770 fluorescence intensity (a.u.)"}
{"sequence": "TTTTGCCCTTTTTCTCTCGCCAGCTCGGACCCGTCGTGACCGGAGTCACCTAGTGCAG", "binding signal": "8730 fluorescence intensity (a.u.)"}
{"sequence": "CTCCAACCTAACCCCTGCCTGCCTGCATCAACCATATATGCGGAGTCACCTAGTGCAG", "binding signal": "8720 fluorescence intensity (a.u.)"}
{"sequence": "CCCTAAATATTTGACACCGTTGACTTTTTTAAATATGTTTCGGAGTCACCTAGTGCAG", "binding signal": "39600 fluorescence intensity (a.u.)"}
{"sequence": "CCGGGTGGAGGGCGGGGAAGCGGCGGCGGAACTCCGGGCTCGGAGTCACCTAGTGCAG", "binding signal": "8490 fluorescence intensity (a.u.)"}
{"sequence": "TTATTTTCTCCACTCACTACTTGTTCGTTTAGCAATTTGTCGGAGTCACCTAGTGCAG", "binding signal": "8750 fluorescence intensity (a.u.)"}
{"sequence": "TATATATATATATATATATATATATATATATATGTGTGTGCGGAGTCACCTAGTGCAG", "binding signal": "18100 fluorescence intensity (a.u.)"}
{"sequence": "TTTGTCGTTGCTTCCCTTCTTGGAGACCTTGCCTTGAAGACGGAGTCACCTAGTGCAG", "binding signal": "8090 fluorescence intensity (a.u.)"}
{"sequence": "GATAGTTGAGGGGTCGAGATTTTTGGTATTGCGGATTGGGCGGAGTCACCTAGTGCAG", "binding signal": "10400 fluorescence intensity (a.u.)"}
{"sequence": "TCTCCCTTTCATTTTTATGTATGTTGGAATTATTTTTGTTCGGAGTCACCTAGTGCAG", "binding signal": "8590 fluorescence intensity (a.u.)"}
